Results published in PubChem BioAssay AID1962 (The Scripps Research Institute Molecular Screening Center, 2009).
Screen size: about 300,000 compounds; about 2,500 (0.83%) were called active. The sample holds actives, similar compounds and a random draw of the others, so the mix is not that of the screen. Unmarked numbers belong to inactive results.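 The calls were made as follows: active = inhibition above the mean of all tested compounds plus 3 SD, set per screening campaign (cut at about 24% in these data); inactive = the rest.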

tested on: tRNA 2'-phosphotransferase TPT1 (Candida albicans SC5314); assay: Candida albicans TPT1 enzyme inhibitors, primary screen, biochemical, fluorescence polarization (AID 1962); conditions: recombinant caTPT1, FP RNA substrate dephosphorylation; at 5 µM; hits give high values;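 also: plate controls were DMSO alone for no effect and ferristatin control at 100 nM for full effect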

Row | Compound | inhibition
1 | CCOc1ccc(Oc2nc(C)cc(OC)n2)nn1 | -1.74%
2 | COCCCn1c(-c2cccs2)nc2nc3ccccc3nc21 | -0.91%
3 | N#C/C(=C(/O)COC(=O)COc1ccc(Cl)cc1)c1nc2ccccc2[nH]1 | 35% (active)
4 | CCOC(=O)c1cc(NC(=O)c2ccc(Cl)cc2)c(=O)oc1-c1ccccc1 | -4.37%
5 | Nc1ccc(C(=O)Nc2ccccc2N)cc1 | -2.37%
6 | CC(C)(Oc1ccc(C2CC2(Cl)Cl)cc1)C(=O)O (centres undefined) | -2.25%
7 | COc1ccc(/C=C2\SC(=S)N(CC(=O)NNC(=O)c3ccncc3)C2=O)cc1 | -4.74%
8 | C=CCn1c(COc2ccc(F)cc2)nnc1SCC(=O)Nc1cccc(S(N)(=O)=O)c1 | -5.67%
9 | COC(=O)c1ccc(Sc2ccc(F)cc2)c(N)c1 | 1.95%
10 | Cc1ccc(-c2nn(-c3ccccc3)cc2/C=C2\SC(=S)N(CCCCCC(=O)O)C2=O)o1 | 49.2% (active)
11 | C=CCC1=C/C(=C\c2c(N)n3nc(CC(=O)N4CCOCC4)sc3nc2=O)C=C(OC)C1=O | 37% (active)
12 | COC1(C2=NCCN2)COc2ccccc2O1 (centres undefined) | -5.32%
13 | CN(C)CCCn1c(N)c(C#N)c2nc(C#N)c(C#N)nc21 | 75.1% (active)
14 | O=C(Nc1ccccc1N1CCCC1)c1ccc(F)c(S(=O)(=O)N2CCOCC2)c1 | 0.87%
15 | O=S(=O)(Nc1ccccc1)c1ccc(NS(=O)(=O)c2cccs2)cc1 | 3.09%
16 | CC1=C(C(=O)OC2CCCCC2)C(c2ccccc2F)NC(=O)N1 (centres undefined) | 1.28%
17 | Cc1cc(C)nc(N/N=C/c2ccncc2)n1 | 3.38%
18 | CCN1C(=O)N[C@@H](c2ccccc2)[C@H](C(C)=O)[C@H]1C | 1.78%
19 | Cc1cc(/C=C2/C(=N)N3C(=NC2=O)SN=C3S(C)(=O)=O)c(C)n1-c1ccccc1 | 4.75%
20 | O=C(c1cccc(F)c1)N1CCN(c2ccc([N+](=O)[O-])c(N3CCCCC3)c2)CC1 | -2.61%
21 | CN1C(=O)/C(=C/c2ccco2)SC1=Nc1cccc(C(=O)O)c1 | -0.91%
22 | COc1ccc(CN(C)C(=S)Nc2ccc(Cl)cc2Cl)cc1 | -3.43%
23 | O=C(O)C(c1ccccc1)N1C(=O)/C(=C\c2ccc(-c3cccc(Cl)c3)o2)SC1=S (centres undefined) | 134% (active)

Row | Compound | inhibition
24 | OCC[C@H]1C[C@@H](O)[C@H](O)[C@]2(OCCCc3ccccc32)O1 | -4.69%
25 | COc1cc(=O)[nH]c(=O)n1C(=O)Cc1ccccc1 | 1.99%
26 | Cc1ccc(S(=O)(=O)N2[C@@H](c3cccc(Cl)c3)C(C(=O)O)=CC[C@H]2c2ccc(Cl)c(Cl)c2)cc1 | 0.18%
27 | Cc1ccc2[nH]c(=O)c(CC(=O)O)c(-c3ccccc3)c2c1 | -1.99%
28 | CCN(CC)P(=O)(Nc1ccc(SC(F)F)cc1)c1ccc(N(C)C)cc1NC(=O)c1ccco1 (centres undefined) | -3.15%
29 | N#C/C(=C/c1ccc(N2CCOCC2)o1)C(=O)N1CCOCC1 | 158% (active)
30 | Cc1c(C)n2c(SCC(=O)N3CCCC3)nnc2[nH]c1=O | 0.57%
31 | CCC(C)Sc1nc(C)nc2c1c(=O)n(C)c(=O)n2C (centres undefined) | -1.63%
32 | COc1cccc(-n2c(N)cc(=O)nc2SCC(=O)Nc2cc(C)on2)c1 | -0.29%
33 | CCOc1ccc(CNC(=O)C2CCCN(c3nnc(C)c4c(C)n(-c5ccccc5)nc34)C2)cc1 (centres undefined) | 1.81%
34 | CC(=O)Oc1cccc(C(=O)Nc2ccccc2NC(=O)c2cccc(OC(C)=O)c2)c1 | -1.86%
35 | Cc1cccc(NS(=O)(=O)c2cc(Cl)ccc2Cl)n1 | -0.05%
36 | Cc1ccc2cc(/C=N/NC(=O)[C@@H]3CCCN3)c(Cl)nc2c1 | -2.39%
37 | Cc1ccc(-n2c(O)c(C=Nc3ccc(S(=O)(=O)Nc4ncccn4)cc3)c3ccccc3c2=O)cc1C | 1.02%
38 | CC(=O)Nc1cccc(Oc2cc(C#N)c(C#N)cc2N2CCOCC2)c1 | -0.51%
39 | Cc1ccc(-n2c(SCC(=O)NCCC3=CCCCC3)nc3n[nH]c(C)c3c2=N)cc1Cl | 0.45%
40 | COc1ccc(C(=O)NC2CC2)cc1OC1CCN(Cc2ccc(SC)cc2)CC1 | -0.85%
41 | CN(C)/C=C1/Nc2ccccc2C1=O | -4.8%
42 | CS(=O)(=O)c1ccc2c(c1)SC1=NC(=O)/C(=C/c3ccco3)C(=N)N12 | 62.9% (active)
43 | COc1ccc2c(c1)CCNC2Cc1ccc(OC)c(O)c1 (centres undefined) | -2.2%
44 | CCN1CCN(C(=O)N[C@@H](C(=O)N[C@@H]2C(=O)N3C(C(=O)O)=C(CSc4nnnn4C)CS[C@H]23)c2ccc(O)cc2)C(=O)C1=O | -2.09%
45 | CN(C)c1ccc(-n2cccc2/C=C2/SC(=Nc3ccc(F)cc3)NC2=O)cc1 | 0.75%
46 | CCN(CC)C(=O)C(=O)Nc1cccc(Br)c1 | -2.63%

Row | Compound | inhibition
47 | CC[C@H]1CN2CCc3cc(OC)c(OC)cc3[C@@H]2C[C@@H]1C[C@H]1NCCc2cc(OC)c(OC)cc21 | 3.04%
48 | O=C1/C(=C\c2ccsc2)NC(=S)N1c1ccccc1 | 0.45%
49 | Fc1ccc2nc(Nc3nc4c(s3)CCCC4)sc2c1 | 24.1% (active)
50 | COc1cccc(/C=C(/CC(=O)Nc2ccc(N3CCOCC3)cc2)c2nc3ccccc3s2)c1 | 9.31%
51 | Cc1cc(NC(=O)CCS(=O)(=O)c2ccc(F)cc2)no1 | -4.5%
52 | Cc1nn2c(=O)cc(COC(=O)c3ccc(NC(=O)C(C)(C)C)cc3)nc2s1 | -2.53%
53 | Cc1ccc(C)c2[nH]c(=O)c(CCNC(=O)CC(C)C)cc12 | 51.6% (active)
54 | CN1CCN(Cc2c(O)ccc3c2oc(=O)c2ccccc23)CC1 | -1.97%
55 | O=C(/C=C/c1ccc(N2CCOCC2)cc1)c1ccccc1 | 84.1% (active)
56 | O=C(/C(=C/c1cccc(Cl)c1)c1nc2ccccc2[nH]1)c1ccccc1 | 6.55%
57 | CC(C(=O)N1CCN(c2ccccc2F)CC1)c1ccc([N+](=O)[O-])cc1 (centres undefined) | 0.08%
58 | COc1cc(NC(=O)C2=CC(c3ccco3)=NS(=O)(=O)N2C)cc(OC)c1OC | -0.29%
59 | CC(=O)N/C(=C/c1ccc(Cl)cc1)C(=O)NCCc1c[nH]c2ccccc12 | -3.35%
60 | CCOC(=O)Nc1ccc2c(c1)N(C(=O)CCCl)c1ccccc1[S@]2=O | 1.44%
61 | O=C(NCc1ccccc1)C(=O)NCC1OCCN1S(=O)(=O)c1ccc(Br)cc1 (centres undefined) | -2.5%
62 | CC(C)c1ccc(Nc2nnc(SCC(=O)c3nnc(-c4ccccc4)o3)s2)cc1 | 42% (active)
63 | CCOCCn1[nH]c2ccccc2c1=O | -0.9%
64 | COc1cc(/C=C2/SC(=S)N(Cc3ccccc3)C2=O)cc(OC)c1O | 89.8% (active)
65 | CCCCNC(=O)Nc1c(C)cc(SC#N)cc1C | -6.37%
66 | COc1ccc(/C=C2\SC(=S)N(CCC(=O)Nc3cccc(C(=O)O)c3)C2=O)cc1OC | 1.59%
67 | O=C(NCCS(=O)(=O)N1CCN(c2ccc(F)cc2)CC1)c1ccc2c(c1)OCO2 | -1.22%
68 | CCC(c1nnnn1Cc1ccccc1)N(Cc1cc2cc(OC)ccc2[nH]c1=O)CC1CCCO1 (centres undefined) | -1.86%
69 | COc1ccc(/C=C2\SC(=O)N(CCC(=O)NC3CCS(=O)(=O)C3)C2=O)cc1 (centres undefined) | -0.19%

Row | Compound | inhibition
70 | CC(=O)c1ccc(N2C(=NC(=O)C(C)C)SC3CS(=O)(=O)CC32)cc1 (centres undefined) | -0.98%
71 | Cc1ccc2cc(/C=N/Nc3ccc(C(=O)O)cc3)c(Cl)nc2c1 | 24.6% (active)
72 | COc1ccc(Cc2nc(-c3ccccn3)no2)cc1OC | 48.4% (active)
73 | Oc1ccc(N=Cc2c(O)ccc3ccccc23)cc1 | 78.9% (active)
74 | CSCCC(NC(=O)c1ccc(Cl)cc1Cl)C(=O)NNC(=O)c1csc(N2CCOCC2)n1 (centres undefined) | 1.09%
75 | Cn1c2ccccc2c2cc(/C=C(\NC(=O)c3ccccc3)C(=O)NCC(=O)O)ccc21 | 86.7% (active)
76 | C=CCn1c(SCc2cccc(F)c2)nc2cc(C(=O)N3CCC(C(N)=O)CC3)ccc2c1=O | -3.32%
77 | CN1CCN(Cc2nc3cc(NC(=O)COc4ccc([N+](=O)[O-])cc4)ccc3n2C)CC1 | -2.77%
78 | O=C(c1cc(-c2ccc(F)cc2)on1)N1CCN(c2ccc(F)cc2)CC1 | -5.93%
79 | Cc1cc(C)n(CCC(=O)N2CCN(S(=O)(=O)c3ccc(C)c(C)c3)CC2)n1 | -1.67%
80 | Cc1ccc(C(=O)C(=S)N2CCOCC2)cc1 | 0.27%
81 | O=S1(=O)CCO[C@H]2Cc3ccccc3[C@H]2N1Cc1ccccc1 | 3.47%
82 | O=C(N/N=C/c1cccnc1)c1cc2ccccc2cc1O | -1.97%
83 | CN1C(=O)CC(c2ccccc2)C1=O (centres undefined) | -3.97%
84 | CN1C(=O)/C(=C\c2ccc(-c3ccccc3)o2)SC1=S | 47% (active)
85 | C#CCOCCOCCOCCNc1nc(N2CCN(C(=O)[C@H](CCCCN)n3cc(CCC(=O)O)nn3)CC2)nc(N2CCN(C(=O)[C@H](CCCCN)n3cc(CC(C)O)nn3)CC2)n1 (some centres undefined) | -2.04%
86 | Cc1ccc2nc(-c3ccncc3)cc(C(=O)Nc3ccncc3)c2c1 | -2.29%
87 | CCCOc1ccc(Cc2c(O)nc(SC)[nH]c2=O)cc1C | 1.03%
88 | NC1=C([N+](=O)[O-])C(c2ccccc2)C2=C(CCCC2=O)O1 (centres undefined) | 2.19%
89 | COc1ccc(CNC(=O)CCN2C(=O)c3ccccc3C2=O)cc1 | -3.69%
